We go through 8 compounds from PubChem BioAssay (NCI).

This is part of a sample that, as a whole, favours compounds with a hit. Of some 83,000 tested, about 20% had one in any assay.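 Interpretation: 100, growth as untreated; towards 0, rising growth inhibition; 0, no net growth; 0 to -100, cell death. Compounds scoring below 10 were considered active.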 Values without a mark were called inactive. Activity calls are given as the source filed them.

Some test systems named below: SR leukemia; RPMI-8226 leukemia; OVCAR-8 ovarian; OVCAR-5 ovarian; OVCAR-4 ovarian; SK-OV-3 ovarian; IGROV1 ovarian; OVCAR-3 ovarian; HS 578T breast; NCI/ADR-RES ovarian; T-47D breast; BT-549 breast; MDA-MB-435 melanoma; SW-620 colon; MCF7 breast; HCT-116 colon; HCC-2998 colon; KM12 colon.
Assay in all cases: NCI-60 one-dose screen, 48 h (100 = growth as untreated, 0 = no growth, -100 = all killed)
Common to all, as to settings: 10 µM unless noted

For `O=C(CSc1nc2ccc([N+](=O)[O-])cc2[nH]1)Nc1ccc(F)cc1`, the growth was 33.7% with SR leukemia; 24.1% in the assay with RPMI-8226 leukemia; 67.3% in the assay on OVCAR-8 ovarian; 91.8% with OVCAR-5 ovarian; 34.6% with OVCAR-4 ovarian; 63.1% in the assay with SK-OV-3 ovarian. Moreover, the growth was 68.4% in the assay with IGROV1 ovarian; 47.8% with OVCAR-3 ovarian; 74% in the assay on HS 578T breast; 59% in the assay with NCI/ADR-RES ovarian; 16.6% in the assay on T-47D breast; 65.2% in the assay on BT-549 breast. Moreover, the growth with MDA-MB-435 melanoma was 53.1%; with SW-620 colon, 86%; in the assay with MCF7 breast it was 62.1%; in the assay on HCT-116 colon, 54.7%; with HCC-2998 colon it was 75.7%; in the assay with KM12 colon it was 64%.

With `O=C(OCc1ccc2c(Cl)cc(Cl)c(O)c2n1)n1cncn1`, the growth is 23.1% in the assay on SR leukemia; 32.9% with RPMI-8226 leukemia; 20.7% with OVCAR-8 ovarian; 81.8% in the assay on OVCAR-5 ovarian; 25.1% in the assay with OVCAR-4 ovarian; 39% with SK-OV-3 ovarian. Besides, the growth in the assay on IGROV1 ovarian is 32.9%; with OVCAR-3 ovarian, 30.7%; in the assay on HS 578T breast, 67.4%; in the assay with NCI/ADR-RES ovarian, 5.53% (active); in the assay with T-47D breast, 36.1%; with BT-549 breast it was 50.4%. The growth in the assay with MDA-MB-435 melanoma was 27.9%; in the assay on SW-620 colon it was 24.7%; with MCF7 breast, 23.2%; in the assay with HCT-116 colon it was 30.1%; in the assay with HCC-2998 colon, 54.4%; with KM12 colon it was 21.8%.

As for `COc1ccc(C(=O)Nc2ncc(Cc3ccc(F)cc3)s2)cc1`, the growth with SR leukemia is 11.1%; in the assay with RPMI-8226 leukemia it was 15.9%; with OVCAR-8 ovarian, 27.6%; with OVCAR-5 ovarian, 29.6%; with OVCAR-4 ovarian, 48.9%; with SK-OV-3 ovarian it was 44.6%. The growth in the assay with IGROV1 ovarian is 18.3%; in the assay on OVCAR-3 ovarian, -22.2% (active); with HS 578T breast it was 31.7%; with NCI/ADR-RES ovarian it was 7.08% (active); with T-47D breast, 33.6%; with BT-549 breast, 40.4%. Besides, the growth was 2.51% (active) with MDA-MB-435 melanoma; 31% in the assay with SW-620 colon; 12.3% with MCF7 breast; 13.1% with HCT-116 colon; 8.19% (active) with HCC-2998 colon; 3.05% (active) in the assay with KM12 colon.

For `CC(=O)c1cc(O)c2ccccc2c1O`, the growth with SR leukemia is 110%; in the assay with RPMI-8226 leukemia, 46.4%; in the assay with OVCAR-8 ovarian, 86.3%; in the assay with OVCAR-5 ovarian, 109%; in the assay on OVCAR-4 ovarian, 93.4%; in the assay with SK-OV-3 ovarian, 102%. In addition, the growth in the assay with IGROV1 ovarian is 52.8%; in the assay on OVCAR-3 ovarian, 91.7%; with HS 578T breast, 123%; in the assay on NCI/ADR-RES ovarian, 87%; in the assay on T-47D breast, 87.1%; with BT-549 breast, 91.7%. Besides, the growth in the assay with MDA-MB-435 melanoma is 111%; with SW-620 colon it was 108%; in the assay with MCF7 breast it was 75.2%; with HCT-116 colon it was 95.4%; in the assay on HCC-2998 colon, 166%; in the assay on KM12 colon, 106%.

Turning to `COC(=O)c1cc(-c2ccc(OC)cc2)[nH]c1N/N=C/c1c(Cl)cccc1Cl`, the growth in the assay on SR leukemia is -16.4% (active); with RPMI-8226 leukemia, 10.9%; in the assay with OVCAR-8 ovarian it was 14.5%; in the assay on OVCAR-5 ovarian, 44.3%; with OVCAR-4 ovarian, 40.6%; with SK-OV-3 ovarian it was 18.8%. Besides, the growth with IGROV1 ovarian is 29%; in the assay with OVCAR-3 ovarian it was -72.4% (active); in the assay with HS 578T breast, 0.353% (active); in the assay with NCI/ADR-RES ovarian, 20%; with T-47D breast it was 45.5%; in the assay with BT-549 breast, -9.36% (active). The growth in the assay on MDA-MB-435 melanoma is -54.7% (active); in the assay on SW-620 colon, 9.62% (active); with MCF7 breast it was 1.03% (active); in the assay on HCT-116 colon, -64.5% (active); in the assay with HCC-2998 colon, 67.4%; in the assay with KM12 colon, 2.76% (active).

Regarding `COc1cc(N2C(=O)[C@H](O)C2c2ccc(SC)cc2)cc(OC)c1OC` (some centres undefined), the growth in the assay with SR leukemia was 3.99% (active); with RPMI-8226 leukemia, 9.69% (active); in the assay with OVCAR-8 ovarian it was 6.99% (active); in the assay with OVCAR-5 ovarian it was 80.3%; in the assay on OVCAR-4 ovarian it was 56.5%; in the assay on SK-OV-3 ovarian, 3.02% (active). Moreover, the growth in the assay with IGROV1 ovarian is 31.4%; in the assay on OVCAR-3 ovarian it was -11.9% (active); in the assay with HS 578T breast, 34.9%; with NCI/ADR-RES ovarian it was 14.2%; with T-47D breast, 49.2%; in the assay with BT-549 breast it was -6.32% (active). Further, the growth with MDA-MB-435 melanoma was -39.5% (active); in the assay with SW-620 colon it was 23.7%; in the assay with MCF7 breast it was 13.5%; in the assay on HCT-116 colon, 1.16% (active); in the assay with HCC-2998 colon, 26.1%; in the assay on KM12 colon it was 11.8%.

For the compound `COCCNC(=O)c1ccc(-c2nc3ccc4[nH]ncc4c3c3c2CCCC3)cc1`, the growth with SR leukemia was 5.46% (active); with RPMI-8226 leukemia, 29.6%; in the assay with OVCAR-8 ovarian it was 46%; in the assay on OVCAR-5 ovarian, 67.8%; with OVCAR-4 ovarian, 61.9%; with SK-OV-3 ovarian, 6.55% (active). In addition, the growth with IGROV1 ovarian is 15.8%; with OVCAR-3 ovarian, 56%; in the assay with HS 578T breast, -6.17% (active); with NCI/ADR-RES ovarian, 63.9%; in the assay on T-47D breast, 44.5%; in the assay with BT-549 breast it was 10.3%. In addition, the growth is 16.4% in the assay with MDA-MB-435 melanoma; 11% in the assay with SW-620 colon; 35.9% with MCF7 breast; 13% in the assay on HCT-116 colon; 47.5% in the assay with HCC-2998 colon; 19.7% with KM12 colon.

For the compound `N=C(N)c1ccc(-c2ccc(-c3ccc(Cl)cc3)s2)nc1`, the growth in the assay with SR leukemia is 1.7% (active); in the assay on RPMI-8226 leukemia, -24.6% (active); with OVCAR-8 ovarian it was -31% (active); with OVCAR-5 ovarian it was -28% (active); with OVCAR-4 ovarian, 18.1%; with SK-OV-3 ovarian, 86.7%. For the same compound, the growth in the assay on IGROV1 ovarian is -79.2% (active); with OVCAR-3 ovarian it was -93% (active); with HS 578T breast, 67.5%; in the assay on NCI/ADR-RES ovarian, 67.4%; in the assay with T-47D breast it was 56.4%; with BT-549 breast it was 98%. For the same compound, the growth in the assay on MDA-MB-435 melanoma is -15% (active); in the assay with SW-620 colon, -83.5% (active); in the assay on MCF7 breast it was -73.3% (active); in the assay with HCT-116 colon, -82.3% (active); in the assay on HCC-2998 colon it was -78.2% (active); in the assay on KM12 colon, -74.8% (active).
